The target of the first experiment is PUM1 PUF domain R1-GRR (Homo sapiens, UniProt Q14671 828-1176, S863G;Q867R). The experiment in a line: yeast three-hybrid, YBZ-1, SC-Leu-His + 0.5 mM 3-AT, 4 days. Particulars: tags: N-Gal4 AD-HA kept; label: inside an RPR1-promoter hybrid RNA with tandem MS2 sites; ssRNA. The gist of the method: (§1)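 Pumilio-1 PUF domain libraries, randomized (NNK) at the three base-contacting residues of each repeat, were co-expressed with matching RNA elements from a centromeric plasmid in strain YBZ-1 (LexA–MS2 coat fusion, HIS3 reporter). Transformants were plated on SC-Leu (input) and SC-Leu-His + 0.5 mM 3-AT (selection) for four days, and repeat regions were PCR-amplified and Illumina-sequenced. The interaction score is the log2 change in variant frequency from input to selection, with pseudocount 1 where absent.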
On to “GGCUAGAACUAGUGGAUCCCCCGGCGCCCGGCGGCUCGAGCCCGGGUAAGUGUAAAUCGUCUGCAUGCCGCCGGGCGCCAUGCCUGCAGGUCGACUCUAGAAAACAUG”, for which the binding signal was 3.99 log2 enrichment (interaction score).
With “GGCUAGAACUAGUGGAUCCCCCGGCGCCCGGCGGCUCGAGCCCGGGUAAGUGUAAAUGGUCUGCAUGCCGCCGGGCGCCAUGCCUGCAGGUCGACUCUAGAAAACAUG”, the binding signal was 1.78 log2 enrichment (interaction score).
Take “GGCUAGAACUAGUGGAUCCCCCGGCGCCCGGCGGCUCGAGCCCGGGUAAGUGUAAAUUGUCUGCAUGCCGCCGGGCGCCAUGCCUGCAGGUCGACUCUAGAAAACAUG”: the binding signal is 2.59 log2 enrichment (interaction score).

For another experiment, the target named is PUM1 PUF domain R3-LFV (Homo sapiens, UniProt Q14671 828-1176, C935L;R936F;Q939V). Described as above. Particulars: tags: N-Gal4 AD-HA kept; label: inside an RPR1-promoter hybrid RNA with tandem MS2 sites; ssRNA. The gist of the method:
as §1
Consider “GGCUAGAACUAGUGGAUCCCCCGGCGCCCGGCGGCUCGAGCCCGGGUAAGUGUAAGUAGUCUGCAUGCCGCCGGGCGCCAUGCCUGCAGGUCGACUCUAGAAAACAUG”, for which the binding signal is 5.59 log2 enrichment (interaction score).
As to “GGCUAGAACUAGUGGAUCCCCCGGCGCCCGGCGGCUCGAGCCCGGGUAAGUGUAACUAGUCUGCAUGCCGCCGGGCGCCAUGCCUGCAGGUCGACUCUAGAAAACAUG”, the binding signal is 2.66 log2 enrichment (interaction score).
Turning to “GGCUAGAACUAGUGGAUCCCCCGGCGCCCGGCGGCUCGAGCCCGGGUAAGUGUAAUUAGUCUGCAUGCCGCCGGGCGCCAUGCCUGCAGGUCGACUCUAGAAAACAUG”, the binding signal was 4.09 log2 enrichment (interaction score).
With “GGCUAGAACUAGUGGAUCCCCCGGCGCCCGGCGGCUCGAGCCCGGGUAAGUGUAAAUAGUCUGCAUGCCGCCGGGCGCCAUGCCUGCAGGUCGACUCUAGAAAACAUG”, the binding signal is 3.48 log2 enrichment (interaction score).

The values above are taken from paper PMC8384837, “Expanding the binding specificity for RNA recognition by a PUF domain”.
